Assay results from PubChem BioAssay (NCI).
This is part of a sample that, as a whole, favours compounds with a hit. Of some 79,000 tested, about 15% had one in any assay. Values without a mark were called inactive. Activity calls are given as the source filed them. Cut-off read from the data, not from the text of the source: active = growth inhibition above about 70%; inactive = the rest.

Assay: NCI Yeast Anticancer Drug Screen. Data for the mlh1 strain (AID 171);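 note: 0% = growth of vehicle-treated control cultures of the same strain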
Conditions: S. cerevisiae mlh1 strain growth inhibition, stronger effect = higher value
Protocol: Growth inhibition of yeast strains with defined genetic alterations is measured as a screen for potential anti-cancer activity. Selected strains with alterations in DNA damage repair or cell cycle control were exposed to compounds and growth inhibition was measured relative to vehicle treated controls. The strain used in this assay is mlh1

For `CC(=O)N1C(=O)/C(=C\C(=O)c2ccc([N+](=O)[O-])cc2)c2ccccc21`, the growth inhibition (at 1.2 µM) was -8%, the growth inhibition (at 3.7 µM) was 14% and the growth inhibition (at 11.0 µM) was 67%. The growth inhibition (at 33.0 µM) was 95% (active) and the growth inhibition (at 100.0 µM) was 97% (active).
`CC1C(C#N)(C#N)C(C#N)=C(N)C1(Cl)[N+](=O)[O-]` (stereo not given) showed a growth inhibition (at 1.2 µM) of 11%, a growth inhibition (at 3.7 µM) of 28% and a growth inhibition (at 11.0 µM) of 45%. The growth inhibition (at 33.0 µM) was 68% and the growth inhibition (at 100.0 µM) was 89% (active).
Work on `CN(C)CCN1C(=O)c2cccc3cc([N+](=O)[O-])cc(c23)C1=O` yielded a growth inhibition (at 1.2 µM) of 14%, a growth inhibition (at 3.7 µM) of 1% and a growth inhibition (at 11.0 µM) of -13%. For the same compound, the growth inhibition (at 33.0 µM) was 0% and the growth inhibition (at 100.0 µM) was 60%.
`Nc1ccc(S(=O)(=O)Nc2ccc(Nc3c4ccccc4nc4ccccc34)cc2)cc1` gave a growth inhibition (at 1.2 µM) of 4%, a growth inhibition (at 3.7 µM) of 24% and a growth inhibition (at 11.0 µM) of 23%. The growth inhibition (at 33.0 µM) was 24% and the growth inhibition (at 100.0 µM) was 60%.
`COc1ccc2c(c1)[nH]c1c(/C=C/c3ccccc3)nccc12` showed a growth inhibition (at 1.2 µM) of -42%, a growth inhibition (at 3.7 µM) of -36% and a growth inhibition (at 11.0 µM) of -35%. The growth inhibition (at 33.0 µM) was 68% and the growth inhibition (at 100.0 µM) was 96% (active).
For `CCc1nc(N)nc(N)c1-c1ccc(NCCCCCCN)c([N+](=O)[O-])c1`, the growth inhibition (at 1.2 µM) was -4%, the growth inhibition (at 3.7 µM) was -1% and the growth inhibition (at 11.0 µM) was 0%. It also gave a growth inhibition (at 33.0 µM) of -6% and a growth inhibition (at 100.0 µM) of -5%.
In the case of `S=c1[nH]c2c(Cl)c(Cl)c(Cl)c(Cl)c2[nH]1`, the growth inhibition (at 1.2 µM) is reported as 2%, the growth inhibition (at 3.7 µM) is reported as 22% and the growth inhibition (at 11.0 µM) is reported as 75% (active). The growth inhibition (at 33.0 µM) was 98% (active) and the growth inhibition (at 100.0 µM) was 94% (active).
With `CCCCCCCCCCCCCC(=O)OC(C)CCC1CCCO1` (stereo not given) the growth inhibition (at 1.2 µM) was -1%, the growth inhibition (at 3.7 µM) was 3% and the growth inhibition (at 11.0 µM) was 2%. The growth inhibition (at 33.0 µM) was 3% and the growth inhibition (at 100.0 µM) was 4%.
